From PubChem BioAssay

The compounds below were run against Fibroblast growth factor 2 (Homo sapiens) (UniProt P09038) (assay: basic fibroblast growth factor binding to printed compounds – biochemical, small-molecule microarray, 635/667 nm fluorescence, primary screen (AID 1133)). Settings: FGF2, fluorescence 635/667, higher = more signal.
Sequence of Fibroblast growth factor 2 (Homo sapiens) (P09038 whole entry, looked up): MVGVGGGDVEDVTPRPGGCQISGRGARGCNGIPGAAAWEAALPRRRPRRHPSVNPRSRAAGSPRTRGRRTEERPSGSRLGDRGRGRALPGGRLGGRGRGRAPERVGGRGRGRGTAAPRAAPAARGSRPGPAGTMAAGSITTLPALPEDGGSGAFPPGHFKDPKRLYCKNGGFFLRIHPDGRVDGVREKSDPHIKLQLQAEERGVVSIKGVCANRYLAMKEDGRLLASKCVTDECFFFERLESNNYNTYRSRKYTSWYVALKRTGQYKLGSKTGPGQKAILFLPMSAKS
With CON=C1[C@H]2CCn3c(=O)n(-c4ccccc4)c(=O)n3[C@H]2[C@H](O)[C@@H]2O[C@H]12 the composite z-score was 0.986. Compound CC(C)=CCCC(C)=CCON=C1C[C@@H](O)[C@@H](O)[C@@H]2[C@@H]3C(=O)N(C(C)(C)C)C(=O)[C@@H]3CC[C@@H]12 has a composite z-score of 0.247. Compound CC(C)(C)N1C(=O)[C@H]2[C@H]3[C@H](O)[C@H](O)CC(=O)[C@@H]3CC[C@H]2C1=O has a composite z-score of 1.08. Compound CC(=O)OC[C@H]1O[C@H](CC=NO[C@H](C)c2cn([C@H](CO)Cc3ccccc3)nn2)C=C[C@@H]1OC(C)=O has a composite z-score of 0.494. Work on C=Cc1ccc([C@H]2N[C@H](C(=O)O)CC[C@@H]2C)cc1 yielded a composite z-score of 0.486. With O=C(C=Cc1ccc2c(c1)OCO2)c1ccc(F)cc1 the composite z-score was 1.31. C[C@@H]1CC[C@H]2C(=O)O[C@@H](Cc3ccccc3)CN2[C@H]1c1ccc(Br)cc1 showed a composite z-score of 0.297. For C=CC1=C[C@H](O)[C@@H]2O[C@@H]2C12OCCCO2, the composite z-score was 0.151. With CCN1C(=O)[C@H]2[C@H]3[C@H](O)[C@H](O)CC(=NO[C@@H](C)c4cn([C@H](CO)Cc5ccccc5)nn4)[C@@H]3CC[C@H]2C1=O the composite z-score was 0.894. For CCOC(=O)[C@H](Cc1ccccc1)NC(=O)CCC1CC(OC(=O)NCc2ccc3c(c2)OCO3)CC2(CCCC(COC(=O)NCCC(C)C)O2)O1 (some centres not stated), the composite z-score was 1.06. In the case of O=C1[C@H]2[C@H]3[C@H](O)[C@H](O)CC(=NOC[C@@H](O)COCc4ccco4)[C@H]3CC[C@H]2C(=O)N1C[C@@H]1CCCO1, the composite z-score is reported as 1.61. Work on CC(C)=NO[C@H](C)c1cn([C@H](CO)Cc2ccccc2)nn1 yielded a composite z-score of 0.137. O=C1CCCC=C1C(O)CCCCBr (configuration not stated) gave a composite z-score of 0.306. COC(=O)CC=C[C@@H](C)[C@@H](C=NOC[C@@H](O)[C@H]1O[C@@H]2OC(C)(C)O[C@@H]2[C@H]1O)NS(=O)(=O)c1ccc(C)cc1 showed a composite z-score of 0.276. CCOC(=O)[C@H](Cc1ccccc1)NC(=O)CCC1CC(OC(=O)NCCc2ccc(F)cc2)CC2(CCCC(COC(=O)NCc3ccccc3)O2)O1 (some centres not stated) showed a composite z-score of 0.473. Work on COC(=O)CC=C[C@@H](C)[C@@H](C=NOC(C)CN1CCCc2nc(C)c(C)cc21)OC (some centres not stated) yielded a composite z-score of 0.604. For O=C1CCCC=C1C(O)CCOC(c1ccccc1)(c1ccccc1)c1ccccc1 (configuration not stated), the composite z-score was 0.058. C[C@@H]1C=CCC(=O)OC[C@H]2O[C@@H](C=C[C@@H]2O)[C@H](C)C=CCC(=O)OC1 showed a composite z-score of 1.98. CO[C@@H]1C=CCC(=O)N[C@@H](C)C(=O)OC[C@@H](OC)[C@H](C)CCCC(=O)OC[C@H]1C was tested, and the composite z-score was 0.343. With Cc1ccc(S(=O)(=O)OC[C@H]2CN3[C@H](c4ccc(Br)cc4)[C@@H](C)CC[C@H]3C(=O)O2)cc1 the composite z-score was 1.45. CC(C)=CCCC(C)=CCON=C1C[C@@H](O)[C@@H](O)[C@@H]2[C@@H]3C(=O)N(C4CCCCC4)C(=O)[C@@H]3CC[C@@H]12 showed a composite z-score of 0.417. O=C1C=C[C@@H](O)[C@@H]2[C@@H]3C(=O)N(C[C@@H]4CCCO4)C(=O)[C@@H]3CC[C@@H]12 gave a composite z-score of 0.535. Work on CCOC(=O)[C@H](CC(C)C)NC(=O)CCC1CC(OC(=O)NCc2cccc3ccccc23)CC2(CCCC(COC(=O)NCCCN3CCCC3=O)O2)O1 (some centres not stated) yielded a composite z-score of 0.737. With Cc1ccc(S(=O)(=O)N[C@H]2COC(=O)CC=C[C@@H](C)COC(=O)CC=C[C@@H]2C)cc1 the composite z-score was 1.4. Work on Cn1c(=O)n2n(c1=O)[C@H]1[C@H](O)[C@@H]3O[C@@H]3C(=O)[C@H]1CC2 yielded a composite z-score of 0.348. For O=C1C[C@@H](O)[C@@H](O)[C@@H]2[C@@H]3C(=O)N(C[C@@H]4CCCO4)C(=O)[C@@H]3CC[C@@H]12, the composite z-score was 0.657. COc1ccc(O[C@H]2C=C[C@@H](c3ccccc3)O[C@@H]2CON=C2[C@H]3CCn4c(=O)n(-c5ccccc5)c(=O)n4[C@H]3[C@H](O)[C@@H]3O[C@H]23)cc1 showed a composite z-score of 0.199.
